Legend:
Assay in all cases: PBM binding z-score (relative to random genomic background probes); higher = stronger binding; sequences stand for … in GC…GCGATTGACAGCGTAGAATGAAGG
[1] = test system: RARb homodimer (NR concentration 270 nM)
Procedure, shortened: (§1)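 On custom Agilent 4×180K arrays, double-stranded probes with 34-nt variable regions carried direct-repeat seeds, single-nucleotide variants, half-site ablations or random human genomic background. Ligand-free nuclear receptor dimers were applied for 1 h, and binding was read with antibodies against each partner (one per run). Binding z-scores come from regression-normalized fluorescence, with the random background probes as reference.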

[2] = test system: RARg:RXRa (NR concentration 270 nM, RXRa partner concentration 90 nM)
Procedure, shortened: as §1

[3] = test system: RARg homodimer (NR concentration 270 nM)
Procedure, shortened: as §1

[4] = test system: RXRa DBDmut IVT, anti-RXR (DBD mutation: RXRa K156A/R161A, NR concentration 90 nM)
Procedure, shortened: as §1

[5] = test system: RXRa homodimer (NR concentration 180 nM)
Procedure, shortened: as §1

[6] = test system: THRa:RXRa (NR concentration 90 nM, RXRa partner concentration 90 nM)
Procedure, shortened: as §1

[7] = test system: THRa homodimer (NR concentration 90 nM)
Procedure, shortened: as §1

[8] = test system: VDR:RXRa (NR concentration 270 nM, RXRa partner concentration 90 nM)
Procedure, shortened: as §1

[9] = test system: VDR homodimer (NR concentration 270 nM)
Procedure, shortened: as §1

CATACAGGGGCAGCTAGGCCAGAGTAGGGACGGC
PBM binding z-score [1]: 0.473 | PBM binding z-score [2]: 0.498 | PBM binding z-score [3]: 1.02 | PBM binding z-score [4]: -0.381 | PBM binding z-score [5]: -0.153 | PBM binding z-score [6]: 0.05 | PBM binding z-score [7]: -0.63 | PBM binding z-score [8]: -0.446 | PBM binding z-score [9]: -0.506

GCATATAGGTATTACAAGGTGAAAGTCCGATTGT
PBM binding z-score [1]: 0.63 | PBM binding z-score [2]: 0.464 | PBM binding z-score [3]: 0.464 | PBM binding z-score [4]: 0.414 | PBM binding z-score [5]: 0.523 | PBM binding z-score [6]: 3.76 | PBM binding z-score [7]: 1.14 | PBM binding z-score [8]: 0.134 | PBM binding z-score [9]: -0.251

CCTAGTTGTTCAAGGTCACACACGCTATAGGTAC
PBM binding z-score [1]: 4.25 | PBM binding z-score [2]: 4.69 | PBM binding z-score [3]: 4.87 | PBM binding z-score [4]: 2.65 | PBM binding z-score [5]: 4.92 | PBM binding z-score [6]: 4.3 | PBM binding z-score [7]: 4.9 | PBM binding z-score [8]: 4.49 | PBM binding z-score [9]: 4.98

CAAACTAGGTCAAGGTCACAGTCGGTTTGTGCCA
PBM binding z-score [1]: 5.15 | PBM binding z-score [2]: 6.22 | PBM binding z-score [3]: 6.99 | PBM binding z-score [4]: 2.66 | PBM binding z-score [5]: 5.94 | PBM binding z-score [6]: 4.67 | PBM binding z-score [7]: 4.75 | PBM binding z-score [8]: 5.06 | PBM binding z-score [9]: 4.27

CCTATTATTTGACCATAAGGGCAACCGAAGCTCG
PBM binding z-score [1]: 2.16 | PBM binding z-score [2]: 1.05 | PBM binding z-score [3]: 1.21 | PBM binding z-score [4]: 1.06 | PBM binding z-score [5]: 0.762 | PBM binding z-score [6]: 1.83 | PBM binding z-score [7]: 2.31 | PBM binding z-score [8]: 1.28 | PBM binding z-score [9]: 2.19

CATACAGGGTCAGCTAGGCTAGAGTAGGGACGGC
PBM binding z-score [1]: 3.04 | PBM binding z-score [2]: 4.09 | PBM binding z-score [3]: 4.3 | PBM binding z-score [4]: 1.33 | PBM binding z-score [5]: 3.94 | PBM binding z-score [6]: 2.84 | PBM binding z-score [7]: 1.02 | PBM binding z-score [8]: 3 | PBM binding z-score [9]: 1.04

CGTCCAAGGTCAAAGATCAGTGAAGAGATGACGG
PBM binding z-score [1]: 3.86 | PBM binding z-score [2]: 6.12 | PBM binding z-score [3]: 6.48 | PBM binding z-score [4]: 3.73 | PBM binding z-score [5]: 6.79 | PBM binding z-score [6]: 3.85 | PBM binding z-score [7]: 1.87 | PBM binding z-score [8]: 4.44 | PBM binding z-score [9]: 2.6

CCAGACAGGTGAAAGGTAACCCAGTCTGGTACGC
PBM binding z-score [1]: 0.747 | PBM binding z-score [2]: 1.35 | PBM binding z-score [3]: 0.881 | PBM binding z-score [4]: -0.455 | PBM binding z-score [5]: 1.83 | PBM binding z-score [6]: 0.935 | PBM binding z-score [7]: -0.0283 | PBM binding z-score [8]: 0.645 | PBM binding z-score [9]: -0.223

CGAACCAGGTCAAGGACAGTGAATCTCCGCACGC
PBM binding z-score [1]: 3.09 | PBM binding z-score [2]: 3.99 | PBM binding z-score [3]: 4.33 | PBM binding z-score [4]: 2.23 | PBM binding z-score [5]: 3.47 | PBM binding z-score [6]: 3.82 | PBM binding z-score [7]: 2.79 | PBM binding z-score [8]: 2.22 | PBM binding z-score [9]: 1.05

TCTTGTAGCTCAGCAGGTTAAGAAAGCTGGCCAA
PBM binding z-score [1]: -0.305 | PBM binding z-score [2]: -0.557 | PBM binding z-score [3]: -0.799 | PBM binding z-score [4]: -0.298 | PBM binding z-score [5]: -0.011 | PBM binding z-score [6]: -0.123 | PBM binding z-score [7]: -0.926 | PBM binding z-score [9]: -0.952

GGCACGAGGGCATTCGAGTTGATAGCATGGCGAT
PBM binding z-score [1]: 0.614 | PBM binding z-score [2]: 1.04 | PBM binding z-score [3]: 1.53 | PBM binding z-score [4]: 3.11 | PBM binding z-score [5]: 0.455 | PBM binding z-score [6]: 3.42 | PBM binding z-score [7]: -0.251 | PBM binding z-score [8]: 3.54 | PBM binding z-score [9]: 3.45

CCAGACAGGTGCGAAGGTAACTCAGCCTCGATTA
PBM binding z-score [1]: -0.418 | PBM binding z-score [2]: -0.29 | PBM binding z-score [3]: -0.243 | PBM binding z-score [4]: 0.384 | PBM binding z-score [5]: -0.121 | PBM binding z-score [6]: -0.305 | PBM binding z-score [7]: -0.159 | PBM binding z-score [8]: -0.435 | PBM binding z-score [9]: -0.453

CGAACGAGGGCATCAGTTGATAGCAAATGCCGAT
PBM binding z-score [1]: 0.822 | PBM binding z-score [2]: 0.928 | PBM binding z-score [3]: 1.83 | PBM binding z-score [4]: 2.49 | PBM binding z-score [5]: 0.686 | PBM binding z-score [6]: 0.964 | PBM binding z-score [7]: -0.293 | PBM binding z-score [8]: 0.559 | PBM binding z-score [9]: 1.48

AGAATGAGGTTACCAAAGATCACGGAAACGCTTG
PBM binding z-score [1]: 1.02 | PBM binding z-score [2]: 2.24 | PBM binding z-score [3]: 1.89 | PBM binding z-score [4]: 1.17 | PBM binding z-score [5]: 2.95 | PBM binding z-score [6]: 3.03 | PBM binding z-score [7]: 0.696 | PBM binding z-score [8]: 1.97 | PBM binding z-score [9]: 0.151

CGAACTAGGTCAGAACAGGACAGTGTAGGATGAT
PBM binding z-score [1]: 2.16 | PBM binding z-score [2]: 2.56 | PBM binding z-score [3]: 3.47 | PBM binding z-score [4]: 0.551 | PBM binding z-score [5]: 1.28 | PBM binding z-score [6]: 3.47 | PBM binding z-score [7]: 0.227 | PBM binding z-score [9]: 0.291

GCTTGTAGATCAAGGTTAAGTAAGACTAAGCTAA
PBM binding z-score [1]: 0.397 | PBM binding z-score [2]: 0.425 | PBM binding z-score [3]: 0.177 | PBM binding z-score [4]: 0.147 | PBM binding z-score [5]: 0.706 | PBM binding z-score [6]: 2.36 | PBM binding z-score [7]: -0.276 | PBM binding z-score [9]: -0.509

Reference: the supplement of paper PMC6555819
